According to PubChem BioAssay (NCI):
This is part of a sample that, as a whole, favours compounds with a hit. Of some 83,000 tested, about 20% had one in any assay.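 Treatment: one concentration, 48 hours, 96-well format. Scoring: percent growth, with anything below 10 considered active.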 Unmarked numbers belong to inactive results. Calls of active or inactive are those of the source.

These molecules were tested on CAKI-1 renal (assay: NCI-60 one-dose screen, 48 h (100 = growth as untreated, 0 = no growth, -100 = all killed)). Settings: 10 µM unless noted.

Structure (SMILES) | growth
NC1=NC(=O)NC1(c1ccccc1)c1ccccc1 | 94.6%
N#C/C(C(=O)c1ccccc1)=C1/C(=O)Nc2ccccc21 | 78.8%
CN(Cc1cccc(C(F)(F)F)c1)C(=O)[C@@H](CC(=O)N1CCC(N2CCCCC2)CC1)N1C(=O)[C@@H](N2C(=O)OC[C@@H]2c2ccccc2)[C@H]1/C=C/c1ccccc1 | 91.9%
CCOc1ccc(S(=O)(=O)Nc2ccc3c(c2)N(S(=O)(=O)CC)CCC3)cc1 | 55.1%
CCOC(=O)C(=Cc1ccccc1[N+](=O)[O-])C(=O)OCC | 24.1%
COc1cc(/C=C/C(=O)/C=C/c2ccc(-n3ccnc3C)cc2)ccc1O | 95.6%
CCOC(=O)CC(c1ccccc1)C(C#N)c1ccccc1 (stereo unspecified) | 87.1%
Cc1ccc(C2=C/C(=C/c3ccc(Br)cc3)C(=O)N2CCc2ccc(S(N)(=O)=O)cc2)cc1 | 65%
Cc1ccc(NC(=O)N[C@@H](Cc2cc(F)cc(F)c2)C(=O)N[C@@H]2C(=O)N3CCC[C@H]3C(=O)N3CCCC[C@H]3C(=O)N[C@@H](C)C(=O)N3C[C@H](C)C[C@H]3C(=O)O[C@H]2C)cc1 | 13.7%
C=C(C)[C@@H]1CC[C@]2(C)[C@H](CC[C@@H]3[C@@H]([C@@](C)(O)CCC=C(C)C)CC[C@]32C)[C@@]1(C)CCC(=O)O | 2.11% [100 µM] (active)
C=CCCCCCCCCC(=O)OC(C)C | 107%
O=C1Nc2ccccc2/C1=C/C(=O)c1ccc(N2CCCCC2)cc1 | 63.8%
O=C(N=c1n(-c2ccccc2)nc2n1CCN2C1=NCCN1C(=O)c1ccc(Cl)cc1)c1ccc(Cl)cc1 | 75.2%
CC1=CC[C@@H]2C(C)(C)[C@@H](O)CC[C@@]2(C)[C@@H]1COc1ccc2ccc(=O)oc2c1 | 36.5%
CSc1nc2sc3cc(Cl)c(Cl)cc3n2c(=N)c1C#N | 87.9%
COc1ccc(C(=O)CCC(=O)O)cc1 | 98.4%
O=C(CCNCc1ccccc1)c1ccccc1 | 100%
NC(=O)CC1C=CCC1 (stereo unspecified) | 99.2%
CCNc1cc2c(cc1Br)-c1ccccc1C2=O | 74.5%

Structure (SMILES) | growth
O=C(O)c1cn(C2CC2)c2cc(N3CCN(Cc4c(O)ccc5ccccc45)CC3)c(F)cc2c1=O | 4.12% (active)
CCOC(=O)COc1ccc2c(c1)O/C(=C\c1ccc(O)cc1)C2=O | 93.1%
Nc1cc(NN=C(c2ccc(O)cc2)c2ccc(O)cc2)c([N+](=O)[O-])cc1[N+](=O)[O-] | 90.7%
CCCCCCNC(=O)Nc1ncnc2c1ncn2-c1ccccc1 | 85.8%
C[C@]12CCc3c(ccc4cc(O)ccc34)[C@@H]1CC[C@H]2O | 87.8%
Nc1nc(Nc2ccccc2)c2ncn(Cc3ccc4c(c3)OCO4)c2n1 | 31.5%
COc1ccc(OC)c(NC=O)c1 | 95.7%
Fc1cc2[nH]ncc2c2c3c(c(-c4cn[nH]c4)nc12)CCCC3 | 2.83% (active)
CCN(CC)CCCCCCNc1cccc2cc(Br)cnc12 | 62.3%
O=C(CSc1nc2ccc([N+](=O)[O-])cc2[nH]1)Nc1cccc(Cl)c1 | 17.6%
CCN(CC)CCCOc1ccc2c(c1)O/C(=C\c1cccc(OC)c1)C2=O | 87.4%
CC1(C)C(=O)/C(=C\c2ccco2)C[C@]2(C)[C@H]3CC=C4[C@@H]5C[C@](C)(C(=O)O)CC[C@]5(C)CC[C@@]4(C)[C@]3(C)CC[C@@H]12 | -66.6% [100 µM] (active)
C=C(C)[C@@H]1CC[C@]2(C(=O)NCCCCCCN(CCCN)CCCN)CC[C@]3(C)[C@H](CC[C@@H]4[C@@]5(C)CC[C@H](OCCCN)C(C)(C)[C@@H]5CC[C@]43C)[C@@H]12 | 94.5% [100 µM]
C=C(C)[C@@H]1CC[C@]2(COC(=O)c3ccccc3C(=O)O)CC[C@]3(C)[C@H](CC[C@@H]4[C@@]5(C)CC[C@H](OC(=O)c6ccccc6C(=O)O)C(C)(C)[C@@H]5CC[C@]43C)[C@@H]12 | 10.7% [100 µM]
COc1ccc2c(c1)c(-c1noc(-c3cn(C)c4ncc(F)cc34)n1)cn2C | 76.6%
c1ccc(-c2nnc(-c3c[nH]c4ncccc34)s2)cc1 | 53.3%
O=C1COCCN1c1ccc(NCc2cn(Cc3ccc(F)cc3)c3ccccc23)cc1 | -37.8% (active)
CC(=O)Nc1ccc2nc3ccc(NC(C)=O)cc3[n+](-c3ccccc3)c2c1 | 122%
CCCCNC(=O)NS(=O)(=O)Cc1ccccc1 | 100%

What follows are molecules tested on A498 renal in the same assay as above. Settings: 10 µM unless noted.

Structure (SMILES) | growth
NC1=NC(=O)NC1(c1ccccc1)c1ccccc1 | 87.6%
N#C/C(C(=O)c1ccccc1)=C1/C(=O)Nc2ccccc21 | 89%
CN(Cc1cccc(C(F)(F)F)c1)C(=O)[C@@H](CC(=O)N1CCC(N2CCCCC2)CC1)N1C(=O)[C@@H](N2C(=O)OC[C@@H]2c2ccccc2)[C@H]1/C=C/c1ccccc1 | 63%
CCOc1ccc(S(=O)(=O)Nc2ccc3c(c2)N(S(=O)(=O)CC)CCC3)cc1 | 69.3%
CCOC(=O)C(=Cc1ccccc1[N+](=O)[O-])C(=O)OCC | 122%
COc1cc(/C=C/C(=O)/C=C/c2ccc(-n3ccnc3C)cc2)ccc1O | 78.8%
CCOC(=O)CC(c1ccccc1)C(C#N)c1ccccc1 (stereo unspecified) | 91.3%
Cc1ccc(C2=C/C(=C/c3ccc(Br)cc3)C(=O)N2CCc2ccc(S(N)(=O)=O)cc2)cc1 | 78.5%
Cc1ccc(NC(=O)N[C@@H](Cc2cc(F)cc(F)c2)C(=O)N[C@@H]2C(=O)N3CCC[C@H]3C(=O)N3CCCC[C@H]3C(=O)N[C@@H](C)C(=O)N3C[C@H](C)C[C@H]3C(=O)O[C@H]2C)cc1 | -1.49% (active)
C=C(C)[C@@H]1CC[C@]2(C)[C@H](CC[C@@H]3[C@@H]([C@@](C)(O)CCC=C(C)C)CC[C@]32C)[C@@]1(C)CCC(=O)O | -20.2% [100 µM] (active)
C=CCCCCCCCCC(=O)OC(C)C | 91.4%
O=C1Nc2ccccc2/C1=C/C(=O)c1ccc(N2CCCCC2)cc1 | 95.8%
O=C(N=c1n(-c2ccccc2)nc2n1CCN2C1=NCCN1C(=O)c1ccc(Cl)cc1)c1ccc(Cl)cc1 | 73.7%
CC1=CC[C@@H]2C(C)(C)[C@@H](O)CC[C@@]2(C)[C@@H]1COc1ccc2ccc(=O)oc2c1 | 83.2%
CSc1nc2sc3cc(Cl)c(Cl)cc3n2c(=N)c1C#N | 116%
COc1ccc(C(=O)CCC(=O)O)cc1 | 104%
O=C(CCNCc1ccccc1)c1ccccc1 | 112%
NC(=O)CC1C=CCC1 (stereo unspecified) | 97.1%
CCNc1cc2c(cc1Br)-c1ccccc1C2=O | 93.4%

Structure (SMILES) | growth
O=C(O)c1cn(C2CC2)c2cc(N3CCN(Cc4c(O)ccc5ccccc45)CC3)c(F)cc2c1=O | -16.6% (active)
CCOC(=O)COc1ccc2c(c1)O/C(=C\c1ccc(O)cc1)C2=O | 88.6%
Nc1cc(NN=C(c2ccc(O)cc2)c2ccc(O)cc2)c([N+](=O)[O-])cc1[N+](=O)[O-] | 101%
CCCCCCNC(=O)Nc1ncnc2c1ncn2-c1ccccc1 | 83.1%
C[C@]12CCc3c(ccc4cc(O)ccc34)[C@@H]1CC[C@H]2O | 85%
Nc1nc(Nc2ccccc2)c2ncn(Cc3ccc4c(c3)OCO4)c2n1 | 39.8%
COc1ccc(OC)c(NC=O)c1 | 103%
Fc1cc2[nH]ncc2c2c3c(c(-c4cn[nH]c4)nc12)CCCC3 | -56.5% (active)
CCN(CC)CCCCCCNc1cccc2cc(Br)cnc12 | 86.3%
O=C(CSc1nc2ccc([N+](=O)[O-])cc2[nH]1)Nc1cccc(Cl)c1 | 5.48% (active)
CCN(CC)CCCOc1ccc2c(c1)O/C(=C\c1cccc(OC)c1)C2=O | 72.6%
CC1(C)C(=O)/C(=C\c2ccco2)C[C@]2(C)[C@H]3CC=C4[C@@H]5C[C@](C)(C(=O)O)CC[C@]5(C)CC[C@@]4(C)[C@]3(C)CC[C@@H]12 | -89.2% [100 µM] (active)
C=C(C)[C@@H]1CC[C@]2(C(=O)NCCCCCCN(CCCN)CCCN)CC[C@]3(C)[C@H](CC[C@@H]4[C@@]5(C)CC[C@H](OCCCN)C(C)(C)[C@@H]5CC[C@]43C)[C@@H]12 | 130% [100 µM]
C=C(C)[C@@H]1CC[C@]2(COC(=O)c3ccccc3C(=O)O)CC[C@]3(C)[C@H](CC[C@@H]4[C@@]5(C)CC[C@H](OC(=O)c6ccccc6C(=O)O)C(C)(C)[C@@H]5CC[C@]43C)[C@@H]12 | -0.192% [100 µM] (active)
COc1ccc2c(c1)c(-c1noc(-c3cn(C)c4ncc(F)cc34)n1)cn2C | 65.7%
c1ccc(-c2nnc(-c3c[nH]c4ncccc34)s2)cc1 | 67.3%
O=C1COCCN1c1ccc(NCc2cn(Cc3ccc(F)cc3)c3ccccc23)cc1 | -91.7% (active)
CC(=O)Nc1ccc2nc3ccc(NC(C)=O)cc3[n+](-c3ccccc3)c2c1 | 158%
CCCCNC(=O)NS(=O)(=O)Cc1ccccc1 | 110%
